NR3A LBD binder: binders of NR3A ligand-binding domain, primary screen, biophysical, differential scanning fluorimetry, uHTS; Glutamate receptor ionotropic, NMDA 3A (GRIN3A) ligand-binding domain; NR3A LBD differential scanning fluorimetry, Tm shift; 0% = protein alone, 100% = glycine-bound protein; Tm shift relative to glycine control, % at 25 µM; hit rate 2.5% among 340,000;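 active = melting temperature shift of at least 10% of the positive control shift, at one fixed dose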
Beta cell apopt: inhibitors of cytokine-induced beta cell apoptosis, primary screen, luminescence | INS-1E cytokine-induced death, ATP luminescence, 48 h; percent of positive-control rescue, neutral wells zero | protection from apoptosis, % (no concentration beside the values) | hit rate 0.8% among 300,000 | AID 435005, 2010;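 active = Every replicate reaches about 75%, or at least half do and their mean reaches it too, limit read from the data; inconclusive = At least half of replicates reach the limit but their mean does not; inactive = Under half of replicates reach the limit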;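 also: 0% = cytokine-treated negative control wells and 100% = positive control rescue; higher means more ATP so stronger rescue from cytokine killing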
CSC inhib: cancer stem cell viability inhibitors, primary screen, luminescence | cancer stem cell-like cells viability | inhibition, % at 7.5 µM | hit rate 1.1% among 300,000 | AID 2717, 2010; in the data active = inhibition above about 75%; inconclusive = no clear call, values can overlap the other calls; tested in HMLE shEcad cells
SKKanGAS inh: S. pyogenes SKKanGAS growth inhibitors in kanamycin, primary screen, streptokinase expression inhibitor project, SKKanGAS strain, BacTiter-Glo luminescence; 6 h; inhibition, % at 7.5 µM; hit rate 1.3% among 300,000; AID 1662, 2009;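 active = mean replicate score, as percent of positive control median, at least 50; inconclusive = mean below 50 but one replicate at or above 50; inactive = mean and every replicate below 50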;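 also: strain carries kanamycin resistance gene driven by streptokinase promoter and grows in 40 µg/ml kanamycin; loss of luminescence reflects streptokinase promoter inhibition or plain growth inhibition; 0% = median of DMSO wells and 100% = positive control at its reference dose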
MPTP inh: mitochondrial permeability transition pore inhibitors, primary screen, biochemical, isolated mouse mitochondria, absorbance | Ca2+ swelling absorbance, 30 min | inhibition, % at 10 µM | hit rate 1.4% among 360,000 | AID 602449, 2012;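 active = inhibition of 50% or more, scaled per plate between neutral and stimulator controls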;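 also: 0% = DMSO wells given calcium and 100% = 1 mM EGTA wells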
Mdm2 MdmX PPI: inhibitors of human Mdm2-MdmX association, primary screen, cell-based, luminescence, split luciferase, SaOS-2, uHTS | Protein Mdm4 (Homo sapiens) + E3 ubiquitin-protein ligase Mdm2 (Homo sapiens), … | SaOS-2 split-luciferase Mdm2/MdmX complementation | inhibition, % at 8 µM | hit rate 3% among 330,000;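 active = inhibition of at least 50% at 8 µM in the primary screen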
Mdm2-MdmX conf: Mdm2-MdmX complex disruptors, retested hits, confirmation, luminescence, single concentration | hit rate 55% among 10,000 | shares compounds with Mdm2 MdmX PPI | inhibition, % at 8 µM | AID 489028, 2010 | Mdm2-MdmX binding, luminescent assay; in the data active = inhibition above about 40%
FLuc counter: full-length luciferase signal inhibition, confirmation, counter-screen for Mdm2/MdmX interaction inhibitor project, cell-based, single concentration, SaOS-2; shares compounds with Mdm2 MdmX PPI; SaOS-2 full-length luciferase counterscreen, luminescence; inhibition, % at 8 µM; hit rate 77% among 6,200;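 active = mean inhibition at 8 µM reaching about 37%, which flags the compound as non-specific, limit read from the data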;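 also: p53-null SaOS-2 cells with luciferase driven by a doxycycline-inducible promoter; compound on cells about two nights before reading with doxycycline added after day one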
* marks the source's active call; other numbers are inactive results; u = inconclusive; x = not tested or not shown. Shown are actives, neighbours in structure and some others; about 6.9% of the full set was active somewhere.

SMILES | NR3A LBD binder | Beta cell apopt | CSC inhib | SKKanGAS inh | MPTP inh | Mdm2 MdmX PPI | Mdm2-MdmX conf | FLuc counter
COc1ccc(S(=O)(=O)Nc2cc3c(cc2C(C)=O)OCO3)cc1 | -1.0 | 2.7 | 62.1 | 18.1 | 0.1 | 63.1* | 50.9* | 63.3*
CCOC(=O)c1ccc(NC(=O)c2nc[nH]c2C(=O)NCCNC(=O)c2[nH]cnc2C(=O)Nc2ccc(C(=O)OCC)cc2)cc1 | 14.9* | 11.4 | 122.0* | x | 4.7 | 100.5* | 41.0* | 81.5*
COc1ccc(-c2c[n+](CC(=O)OC3CC(C)CCC3C(C)C)c3n2CCC3)cc1 (centres undefined) | -1.9 | 102.5* | -2.1 | -2.0 | 0.3 | 62.9* | 31.3 | 56.6*
CCc1ccc(NC(=O)CCn2nc(C)c(S(=O)(=O)N3CCCCC3)c2C)cc1 | 0.8 | 0.5 | -2.9 | 2.3 | 2.5 | 6.0 | x | x
CS(=O)(=O)c1ccccc1C(=O)Nc1ccc(-c2nc3ccccc3[nH]2)cc1 | -6.1 | -3.1 | -3.1 | 1.0 | -0.6 | -58.1 | x | x
CC(=O)/C(=C/N(C)C)C(=O)Nc1ccc(Cl)cc1Cl | -3.8 | 1.0 | 0.6 | 2.8 | -0.7 | 4.5 | x | x
Nc1cccc2cc(S(=O)(=O)O)ccc12 | 3.3 | x | x | x | -1.2 | x | x | x
COc1cc(C(=O)NCC(c2ccccc2)N(C)C)ccc1OCc1c(C)noc1C (centres undefined) | -2.9 | 2.5 | x | x | 0.1 | 33.9 | x | x
COc1ccccc1N1CCN(C(=O)c2ccc3nc(-c4ccco4)c(-c4ccco4)nc3c2)CC1 | -2.0 | 6.8 | -3.7 | 25.5 | 0.8 | 53.9* | 24.2 | x
COc1ccc(OC)c(Nc2c3ccccc3nc3ccccc23)c1 | x | 22.0 | u | 0.5 | 3.6 | 73.4* | 65.0* | 60.2*
O=C(COC(=O)CNC(=O)c1ccccc1)Nc1ccc(S(=O)(=O)N2CCOCC2)cc1 | 1.9 | 2.4 | 4.7 | -5.2 | -4.3 | -4.4 | x | x
O=S(=O)(Nc1ccc(-c2ccc(NS(=O)(=O)c3ccccc3)cc2)cc1)c1ccccc1 | -0.2 | x | x | x | 1.3 | x | x | x
Cc1ccc(/C(N)=N/OC(=O)N2CCOCC2)cc1 | -0.9 | x | x | 1.3 | 0.9 | 94.8* | 50.6* | 125.6*
COc1ccccc1C1CC(=O)Nc2cc(C)c(C)cc21 (centres undefined) | -0.9 | 6.1 | 39.4 | -2.3 | 1.2 | 60.2* | 55.3* | 59.5*
NC(=O)c1nc(-c2cccs2)nc2c1[nH]c(=O)n2-c1ccc(F)cc1 | -0.2 | 42.1 | 17.6 | -10.8 | 2.1 | 100.3* | 67.0* | 81.5*
Cc1cc(C(=O)CN2C(=O)c3ccccc3S2(=O)=O)c(C)n1C(C)C | 0.5 | -0.9 | -6.3 | x | 0.2 | 56.0* | 41.0* | 37.0*
COc1cc(Nc2nc3ccccc3nc2NS(=O)(=O)c2ccc([N+](=O)[O-])cc2)cc(OC)c1OC | -0.2 | 19.8 | 10.6 | 24.0 | 4.3 | 68.4* | 36.0 | 55.2*
COC(=O)c1ccc(NC(=O)CS(=O)(=O)c2ccccc2)cc1 | -1.2 | x | -8.0 | -0.7 | 0.4 | 10.0 | x | x
COc1cccc(/C=N/Nc2ccc([N+](=O)[O-])cn2)c1O | 29.2* | 119.3* | 122.8* | 103.9* | 4.3 | 93.1* | 91.2* | 52.9*
CC(C)[C@H](NC(=O)[C@H](Cc1ccccc1)n1c(=O)[nH]c2ccccc2c1=O)C(=O)N1CCC[C@@H]1C(=O)O | -0.5 | -0.7 | -19.3 | -1.7 | -1.2 | -4.1 | x | x
Cc1ccccc1N1C(=O)CN(Cc2sccc2C)C1=S | 1.3 | -5.0 | 9.6 | 0.8 | 1.2 | 24.6 | x | x

Source: PubChem BioAssay (several laboratories)
